Source: PubChem (several laboratories)
In the library only some 4.7% were active in any assay of this set; here they are far more common.
tim10-1 inh: inhibits growth of tim10-1 mutant yeast | S. cerevisiae tim10-1 ts strain growth, BacTiter-Glo, 24 h | inhibition, % at 20 µM | 330,000 compounds, 2.2% hits | AID 463190;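 active means inhibition of at least 40%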;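 further: mutant grown at 25 °C; 0% = DMSO wells with yeast and 100% = wells holding no yeast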
tim23-1 inh: inhibits growth of tim23-1 mutant yeast. S. cerevisiae tim23-1 growth, BacTiter-Glo luminescence, 24 h. inhibition, % at 20 µM. 330,000 compounds, 1.3% hits. AID 463212;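 active means growth inhibition of the mutant yeast at or above 50%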;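 further: temperature-sensitive mutant grown at 25 °C; plate controls were DMSO-treated mutant yeast for no effect and medium wells lacking yeast for full effect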
SKKanGAS inh: SKKanGAS growth inhibition. S. pyogenes SKKanGAS, kanamycin growth, BacTiter-Glo, 6 h. inhibition, % at 7.5 µM. 300,000 compounds, 1.3% hits;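 active means mean replicate score, as percent of positive control median, at least 50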;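 further: strain carries kanamycin resistance gene driven by streptokinase promoter and grows in 40 µg/ml kanamycin; loss of luminescence reflects streptokinase promoter inhibition or plain growth inhibition; 0% = median of DMSO wells and 100% = positive control at its reference dose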
ATG4B inhibitor: ATG4B (human) cysteine protease inhibition. Q9Y4P1. ATG4B cleavage of LC3-PLA2, NBD-HPC fluorescence, 1 h. inhibition, % at 8.33 µM. 340,000 compounds, 0.51% hits. AID 504462; in the data active means inhibition above about 40%
Target sequence (Q9Y4P1 whole entry, looked up): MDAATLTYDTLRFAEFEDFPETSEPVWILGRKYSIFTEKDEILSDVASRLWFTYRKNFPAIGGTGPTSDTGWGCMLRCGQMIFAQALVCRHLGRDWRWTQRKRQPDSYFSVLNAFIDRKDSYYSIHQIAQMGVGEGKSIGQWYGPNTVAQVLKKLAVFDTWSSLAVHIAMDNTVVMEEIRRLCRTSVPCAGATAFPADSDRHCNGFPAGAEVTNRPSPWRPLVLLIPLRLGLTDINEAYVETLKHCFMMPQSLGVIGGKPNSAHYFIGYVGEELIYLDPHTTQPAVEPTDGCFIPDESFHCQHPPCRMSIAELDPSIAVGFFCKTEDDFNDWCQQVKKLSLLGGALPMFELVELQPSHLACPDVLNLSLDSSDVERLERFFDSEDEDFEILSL
PfHsp90 set2: reduces growth (ATP signal) of yeast expressing P. falciparum Hsp90. 310,000 compounds, 0.32% hits. S. cerevisiae expressing PfHsp90, BacTiter-Glo ATP, 48 h; yeast lacking PDR1 and PDR3 efflux regulators. inhibition, % at 9.4 µM. AID 504621;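 active means every replicate shows inhibition above about 80%, whatever the replicate mean, limit read from the data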;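 further: 0% = DMSO neutral controls and 100% = 20 µM radicicol positive controls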
TIM10 inh: inhibits growth of TIM10 yeast strain | 330,000 compounds, 1.4% hits | inhibition, % at 10 µM | S. cerevisiae TIM10 strain growth, BacTiter-Glo luminescence, 24 h;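 active means inhibition of 40% or more at the single tested concentration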;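 further: wild-type TIM10 isogenic control strain grown at permissive 25 °C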
tim10-1 conf: tim10-1 yeast growth inhibition, confirmed. AID 463213. S. cerevisiae tim10-1 ts strain growth, BacTiter-Glo, 24 h. 7,400 compounds, 56% hits. shares compounds with tim10-1 inh. inhibition, % at 20 µM;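 active means inhibition of yeast growth at or above a set limit in either of two repeat tests at 20 µM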;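 further: tim10-1 mutant grown at permissive 25 °C to find synthetic lethal compounds; 0% = DMSO yeast wells and 100% = medium wells without yeast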
* marks the source's active call; other numbers are inactive results; . = no result given.

SMILES | tim10-1 inh | tim23-1 inh | SKKanGAS inh | ATG4B inhibitor | PfHsp90 set2 | TIM10 inh | tim10-1 conf
O=C(Nc1ccc(C(=O)N2CCN(c3ccc(F)cc3)CC2)cc1)C1=CSCCO1 | 47* | 42 | 6 | -7 | -7 | 29 | 36*
CC(C)c1ccc(N2C(=O)CC(NNC(=O)c3ccccc3Cl)C2=O)cc1 (stereo not given) | -7 | -8 | 10 | 3 | 18 | -15 | .
CCOC(=O)c1c(C)[nH]c(C(=O)Nc2ccc3c(c2)OCO3)c1C | 43* | 45 | 3 | . | . | 39 | 32*
Cc1ccccc1C(=O)NC1CCCCCCC1 | 4 | 7 | 3 | -1 | -20 | -1 | .
O=C(OCC(=O)N1CCOCC1)c1cc2ccccc2oc1=O | -6 | 3 | . | -4 | 3 | 12 | .
CCC(C)C(=O)N1c2ccccc2C(=C2SC(C(=O)OC)=C(C(=O)OC)S2)C(=S)C1(C)C (stereo not given) | 44* | 32 | 21 | -9 | -2 | 27 | 29
CCc1nnc(NC(=O)c2ccncc2)s1 | 10 | 10 | -4 | -11 | -4 | 0 | .
CNC(=O)C(=O)Nc1nc(C23CC4CC(CC(C4)C2)C3)cs1 | 6 | 2 | 7 | -1 | -19 | 6 | .
CCCOc1ccc(Cl)cc1/C=C1/C(=O)ON=C1C | 36 | 10 | -4 | 6 | 4 | -9 | .
O=C(NCC(=O)N(c1ccccc1)C(C(=O)NC1CCCC1)c1cccnc1)c1cccs1 (stereo not given) | -12 | 10 | 0 | 1 | -1 | -10 | .
c1ccc(-c2nnnn2-c2ccccc2)cc1 | -6 | 2 | -2 | -10 | -2 | -4 | .
CC(=O)COc1ccc2c(-c3ccccc3)cc(=O)oc2c1C | -43 | 16 | -1 | -5 | 3 | -40 | .
CCn1c(=O)c(CCC(=O)NCC2CCCO2)c(C)c2c(C)nn(-c3ccc(C)cc3)c21 (stereo not given) | 41* | 10 | -16 | 4 | 10 | 3 | -7
COc1ccccc1C(=O)NNC(=S)Nc1ccccc1 | . | . | -5 | -1 | -49 | . | .
CC(C)(C)OC(=O)n1cc(/C=N/NC(=O)c2ccco2)c2ccccc21 | 16 | 25 | -2 | -7 | -5 | 5 | .
Cc1ccc(NC(=S)N2CCC(c3ccc(C)cc3)C2)cc1 (stereo not given) | -15 | 29 | 6 | -2 | -33 | 21 | .
COC(=O)C(=Cc1ccccc1[N+](=O)[O-])C(=O)OC | 44* | 44 | -2 | 1 | 9 | 21 | 27
COc1ccc(N2C(=O)CC(Sc3nc4ccccc4s3)C2=O)cc1 (stereo not given) | 41* | 34 | 3 | 4 | -3 | 21 | 33*
Cc1ccccc1N1CC(C(=O)N2CC(C)CC(C)C2)CC1=O (stereo not given) | 30 | 16 | 5 | -2 | 9 | 11 | .
O=S(=O)(c1ccc(Cl)cc1)N1CCN2CCCC2C1 (stereo not given) | 6 | 7 | 5 | 4 | 16 | -10 | .
Cc1ccc(-c2cc(C(=O)N/N=C/c3c(C)nn(C)c3C)c3ccccc3n2)cc1C | 36 | 17 | 29 | -12 | -16 | 18 | .
CC(CNC(=O)CCc1nnc(CCC2CCCCC2)o1)c1ccccc1 (stereo not given) | 40 | 21 | -3 | 19 | -30 | 23 | 33*
CCCCN1c2ccccc2N(CCCO)c2cc(C)nnc21 | 45* | 16 | -3 | -12 | 0 | 8 | 21
Cc1ccc(-c2csc3nc4c5ccccc5c(NCCCN5CCOCC5)nn4c(=O)c23)cc1 | 43* | 18 | 5 | . | . | -1 | 39*
CN1C(C(=O)Nc2ccc(OC(F)(F)F)cc2)=CC(c2cccs2)=NS1(=O)=O | 41* | 39 | 9 | -2 | 12 | 40 | 39*
SMILES | tim10-1 inh | tim23-1 inh | SKKanGAS inh | ATG4B inhibitor | PfHsp90 set2 | TIM10 inh | tim10-1 conf
NC(=S)Cc1nc2n(n1)Cc1ccccc1-2 | 6 | 0 | 0 | -11 | 18 | -2 | .
O=C(Nc1ccc(F)cc1)c1cc(S(=O)(=O)N2CCCCC2)ccc1F | 42* | 17 | 0 | -8 | -6 | 8 | 9
O=C(CSCc1ccc(Cl)cc1)Nc1ccc(-c2nnc(-c3ccccc3)o2)cc1 | 7 | -9 | -2 | -4 | 3 | 8 | .
O=C(c1cccc(S(=O)(=O)Nc2ccccc2Cl)c1)N1CCCCCC1 | 8 | 9 | -5 | 6 | 7 | 7 | .
Cc1ccc(C2CC(=O)NC(SCCC(C)C)=C2C#N)cc1 (stereo not given) | 20 | 17 | 4 | -1 | 18 | 24 | .
CC1=C(C(=O)N2CCc3ccccc32)C2(CCC(C)CC2)OC1=O (stereo not given) | 48* | 28 | . | -2 | 9 | 22 | 33*
C=CCNC(=O)/C(C#N)=C/c1ccc2c(c1)OCCO2 | 43* | 30 | -3 | -10 | -4 | 4 | 26
C/C(CC(=O)Nc1ccc(N(C)C)cc1)=N\NC(=O)c1ccccn1 | 49* | 22 | -1 | -9 | 19 | 20 | 32*
CC(=O)c1ccc(NC(=O)C2CCCN(c3ncnc4c3nc3n4CCCCC3)C2)cc1 (stereo not given) | 8 | 8 | 5 | 4 | 17 | -25 | .
Cc1cc(NC(=O)NC(=O)c2cccc(OC(F)(F)C(F)F)c2)n[nH]1 | 7 | 7 | -5 | -10 | -17 | 14 | .
COC(=O)[C@]1(C)N[C@H](CN(C)S(=O)(=O)c2ccc(F)cc2)[C@@H]2C(=O)N(Cc3ccccc3)C(=O)[C@@H]21 | -2 | -2 | . | . | -7 | 4 | .
COc1cc(/C=C2\SC(=S)N(NC(=O)c3ccccc3O)C2=O)ccc1O | 44* | 34 | 14 | 5 | -6 | 31 | 32*
CCOC(=O)/C(C#N)=C\c1ccc(O)c(OC)c1 | 42* | 27 | 4 | -12 | -14 | 39 | 34*
Cc1ccc(C(=O)O/N=C(\N)c2cccc([N+](=O)[O-])c2)cc1 | 52* | 25 | -2 | -2 | 4 | 39 | 72*
COc1cccc2sc(N3CCN(C(=O)c4ccc([N+](=O)[O-])o4)CC3)nc12 | 51* | -37 | 12 | -7 | -4 | 25 | 28
CN1C(=O)/C(=C/c2ccccc2OCc2cccc(F)c2)N(C)C1=S | 33 | 20 | 19 | 4 | . | 18 | .
COc1ccc(CCNc2oc(COc3ccccc3)nc2C#N)cc1 | 47* | 19 | 4 | -1 | 18 | 5 | 43*
CCC(C)c1ccc(NC(=O)CC(C)=O)cc1 (stereo not given) | 42* | 19 | -8 | -6 | 1 | 6 | 24
